# Results taken from article PMC7862700, “An all-to-all approach to the identification of sequence-specific readers for epigenetic DNA modifications on cytosine”.
# Tests used:
# Assay in all cases: DAPPL (digital affinity profiling via proximity ligation, sequencing); 10 mM Tris-HCl pH 7.5, 50 mM NaCl, 1 mM DTT, 4% glycerol, room temperature, 30 min; GST-TFs on glutathione beads, 16-mer random dsDNA library, 0.1% formaldehyde crosslink after washing; high values mean tight binding
# FLI1 = target: T1, FLI1 (Homo sapiens, UniProt Q01543 1-452); details: protein: recombinant; tags: N-terminal GST; dsDNA, one strand shown
# T1 sequence: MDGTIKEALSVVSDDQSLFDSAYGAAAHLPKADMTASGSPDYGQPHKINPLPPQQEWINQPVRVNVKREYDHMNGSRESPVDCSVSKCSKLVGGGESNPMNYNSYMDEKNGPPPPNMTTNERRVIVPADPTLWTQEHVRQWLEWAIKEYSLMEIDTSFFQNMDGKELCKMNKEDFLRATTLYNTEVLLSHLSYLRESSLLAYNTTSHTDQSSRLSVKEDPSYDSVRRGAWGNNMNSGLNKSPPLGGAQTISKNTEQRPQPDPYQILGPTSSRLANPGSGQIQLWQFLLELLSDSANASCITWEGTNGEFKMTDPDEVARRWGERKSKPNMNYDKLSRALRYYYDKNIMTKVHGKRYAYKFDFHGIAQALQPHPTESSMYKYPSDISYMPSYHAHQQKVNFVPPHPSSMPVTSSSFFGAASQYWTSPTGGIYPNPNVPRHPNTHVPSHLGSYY
# How it was run: (§1)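 Sequencing on an Illumina NextSeq500 followed washing, crosslinking with 0.1% formaldehyde, proximity ligation (BsaI/T4 ligase, 1 h, 37 °C) and PCR amplification of pools that had been incubated for 30 min at room temperature with 200 nmole of a random double-stranded 16-mer DNA library in Tris/NaCl/DTT/glycerol buffer. Each pool held DNA-barcoded human transcription factors, expressed in yeast as GST fusions and captured on glutathione beads, plus a tag-only sample. Binding signal is a hexamer's read frequency for a factor divided by its frequency in the tag-only sample.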
# ELK1 = target: T2, ELK1 (Homo sapiens, UniProt P19419 1-428); details: protein: recombinant; tags: N-terminal GST; dsDNA, one strand shown
# T2 sequence: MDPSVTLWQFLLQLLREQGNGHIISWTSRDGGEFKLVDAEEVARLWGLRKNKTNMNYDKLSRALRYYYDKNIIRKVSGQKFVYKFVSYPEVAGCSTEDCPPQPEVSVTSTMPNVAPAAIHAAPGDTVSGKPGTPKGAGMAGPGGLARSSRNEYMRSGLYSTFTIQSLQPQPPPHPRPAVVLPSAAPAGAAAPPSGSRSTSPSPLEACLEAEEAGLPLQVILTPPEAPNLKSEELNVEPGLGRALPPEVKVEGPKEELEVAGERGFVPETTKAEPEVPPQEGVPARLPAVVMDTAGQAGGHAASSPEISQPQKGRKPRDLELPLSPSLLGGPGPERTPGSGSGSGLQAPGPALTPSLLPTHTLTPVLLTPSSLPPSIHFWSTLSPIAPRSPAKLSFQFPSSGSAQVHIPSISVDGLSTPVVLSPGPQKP
# How it was run: as §1
# GABPA = target: T3, GABPA (Homo sapiens, UniProt Q06546 1-454); details: protein: recombinant; tags: N-terminal GST; dsDNA, one strand shown
# T3 sequence: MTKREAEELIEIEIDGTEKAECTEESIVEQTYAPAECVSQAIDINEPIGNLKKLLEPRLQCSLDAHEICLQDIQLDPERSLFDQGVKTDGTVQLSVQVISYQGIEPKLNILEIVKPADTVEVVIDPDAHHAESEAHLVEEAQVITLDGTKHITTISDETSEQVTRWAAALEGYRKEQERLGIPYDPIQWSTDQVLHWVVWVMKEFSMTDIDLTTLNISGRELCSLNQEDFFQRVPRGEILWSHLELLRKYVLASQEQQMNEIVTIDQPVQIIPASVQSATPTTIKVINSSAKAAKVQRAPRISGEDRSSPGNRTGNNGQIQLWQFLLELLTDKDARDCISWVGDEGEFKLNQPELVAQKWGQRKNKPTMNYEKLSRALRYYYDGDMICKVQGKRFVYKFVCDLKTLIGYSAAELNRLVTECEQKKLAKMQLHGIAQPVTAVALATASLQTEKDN
# How it was run: as §1
# ERG = target: T4, ERG (Homo sapiens, UniProt P11308 1-479); details: protein: recombinant; tags: N-terminal GST; dsDNA, one strand shown
# T4 sequence: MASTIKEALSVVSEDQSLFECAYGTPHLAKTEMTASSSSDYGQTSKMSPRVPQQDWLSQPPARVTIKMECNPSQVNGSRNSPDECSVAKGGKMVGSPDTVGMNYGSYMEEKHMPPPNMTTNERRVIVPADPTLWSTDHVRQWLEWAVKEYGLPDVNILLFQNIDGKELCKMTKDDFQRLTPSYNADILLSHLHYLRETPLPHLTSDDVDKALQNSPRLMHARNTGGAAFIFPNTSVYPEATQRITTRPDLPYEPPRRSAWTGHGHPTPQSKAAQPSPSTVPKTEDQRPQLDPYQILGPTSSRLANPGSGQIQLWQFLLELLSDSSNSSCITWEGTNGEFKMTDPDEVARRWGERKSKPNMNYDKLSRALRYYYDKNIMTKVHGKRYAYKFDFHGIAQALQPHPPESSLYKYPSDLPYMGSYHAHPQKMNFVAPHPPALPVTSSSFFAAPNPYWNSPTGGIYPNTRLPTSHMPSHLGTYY
# How it was run: as §1
# ELF1 = ELF1 (Homo sapiens, UniProt P32519 1-619); details: protein: recombinant; tags: N-terminal GST; dsDNA, one strand shown
# How it was run: as §1
# EHF = target: T5, EHF (Homo sapiens, UniProt Q9NZC4 1-300); details: protein: recombinant; tags: N-terminal GST; dsDNA, one strand shown
# T5 sequence: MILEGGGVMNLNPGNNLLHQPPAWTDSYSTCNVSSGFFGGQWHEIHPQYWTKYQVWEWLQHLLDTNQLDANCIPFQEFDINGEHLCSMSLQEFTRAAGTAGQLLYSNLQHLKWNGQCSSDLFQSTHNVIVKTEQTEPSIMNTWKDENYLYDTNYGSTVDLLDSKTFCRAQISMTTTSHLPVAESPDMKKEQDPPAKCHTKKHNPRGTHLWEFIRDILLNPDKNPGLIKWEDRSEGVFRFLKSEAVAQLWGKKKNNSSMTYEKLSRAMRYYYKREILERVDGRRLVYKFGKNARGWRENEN
# How it was run: as §1
# SPI1 = SPI1 (Homo sapiens, UniProt P17947 1-270); details: protein: recombinant; tags: N-terminal GST; dsDNA, one strand shown
# How it was run: as §1
# SPIB = SPIB (Homo sapiens, UniProt Q01892 1-262); details: protein: recombinant; tags: N-terminal GST; dsDNA, one strand shown
# How it was run: as §1
# ELK3 = target: T6, ELK3 (Homo sapiens, UniProt P41970 1-407); details: protein: recombinant; tags: N-terminal GST; dsDNA, one strand shown
# T6 sequence: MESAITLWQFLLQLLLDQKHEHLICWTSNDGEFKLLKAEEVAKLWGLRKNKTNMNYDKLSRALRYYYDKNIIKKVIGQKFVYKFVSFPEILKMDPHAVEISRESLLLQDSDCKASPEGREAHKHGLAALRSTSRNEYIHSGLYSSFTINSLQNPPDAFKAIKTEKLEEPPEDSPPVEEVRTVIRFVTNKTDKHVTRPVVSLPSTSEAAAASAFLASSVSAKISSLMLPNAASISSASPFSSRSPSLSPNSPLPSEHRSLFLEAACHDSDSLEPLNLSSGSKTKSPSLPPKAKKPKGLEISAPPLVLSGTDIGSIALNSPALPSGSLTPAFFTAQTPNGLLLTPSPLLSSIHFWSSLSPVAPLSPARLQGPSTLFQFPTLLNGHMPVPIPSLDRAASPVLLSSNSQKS
# How it was run: as §1
# FEV = target: T7, FEV (Homo sapiens, UniProt Q99581 1-238); details: protein: recombinant; tags: N-terminal GST; dsDNA, one strand shown
# T7 sequence: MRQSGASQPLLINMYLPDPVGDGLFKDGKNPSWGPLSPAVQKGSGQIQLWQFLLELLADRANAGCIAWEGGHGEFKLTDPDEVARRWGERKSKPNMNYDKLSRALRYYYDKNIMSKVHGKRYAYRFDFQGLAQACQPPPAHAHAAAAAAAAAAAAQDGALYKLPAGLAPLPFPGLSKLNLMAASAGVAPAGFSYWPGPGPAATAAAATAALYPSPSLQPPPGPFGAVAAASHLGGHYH
# How it was run: as §1
# ETV5 = ETV5 (Homo sapiens, UniProt P41161 1-510); details: protein: recombinant; tags: N-terminal GST; dsDNA, one strand shown
# How it was run: as §1
# HSF1 = HSF1 (Homo sapiens, UniProt Q00613 1-529); details: protein: recombinant; tags: N-terminal GST; chain copies: 3; dsDNA, one strand shown
# How it was run: as §1
# SPIC = target: T8, SPIC (Homo sapiens, UniProt Q8N5J4 1-248); details: protein: recombinant; tags: N-terminal GST; dsDNA, one strand shown
# T8 sequence: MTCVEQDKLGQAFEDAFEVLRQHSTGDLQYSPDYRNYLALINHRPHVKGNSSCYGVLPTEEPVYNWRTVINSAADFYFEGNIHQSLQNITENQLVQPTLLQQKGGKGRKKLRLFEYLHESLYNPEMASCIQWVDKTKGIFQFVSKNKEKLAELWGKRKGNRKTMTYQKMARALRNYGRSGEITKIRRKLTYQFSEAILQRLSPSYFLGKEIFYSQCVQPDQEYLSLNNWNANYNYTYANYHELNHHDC
# How it was run: as §1
# ELF4 = ELF4 (Homo sapiens, UniProt Q99607 1-663); details: protein: recombinant; tags: N-terminal GST; dsDNA, one strand shown
# How it was run: as §1
# ELK4 = target: T9, ELK4 (Homo sapiens, UniProt P28324-2 1-405); details: protein: recombinant; tags: N-terminal GST; dsDNA, one strand shown
# T9 sequence: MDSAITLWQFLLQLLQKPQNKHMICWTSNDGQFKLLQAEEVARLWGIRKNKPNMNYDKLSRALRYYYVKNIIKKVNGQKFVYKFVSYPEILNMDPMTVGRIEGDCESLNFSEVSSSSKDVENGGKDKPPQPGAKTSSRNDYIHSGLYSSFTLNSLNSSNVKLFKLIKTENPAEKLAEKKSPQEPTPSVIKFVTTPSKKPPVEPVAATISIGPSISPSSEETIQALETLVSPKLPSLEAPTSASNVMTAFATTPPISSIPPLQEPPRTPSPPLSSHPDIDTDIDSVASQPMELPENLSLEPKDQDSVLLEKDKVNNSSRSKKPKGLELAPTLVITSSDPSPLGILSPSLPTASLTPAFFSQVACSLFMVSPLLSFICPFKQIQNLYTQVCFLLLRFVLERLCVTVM
# How it was run: as §1
# ETV2 = target: T10, ETV2 (Homo sapiens, UniProt O00321 1-342); details: protein: recombinant; tags: N-terminal GST; dsDNA, one strand shown
# T10 sequence: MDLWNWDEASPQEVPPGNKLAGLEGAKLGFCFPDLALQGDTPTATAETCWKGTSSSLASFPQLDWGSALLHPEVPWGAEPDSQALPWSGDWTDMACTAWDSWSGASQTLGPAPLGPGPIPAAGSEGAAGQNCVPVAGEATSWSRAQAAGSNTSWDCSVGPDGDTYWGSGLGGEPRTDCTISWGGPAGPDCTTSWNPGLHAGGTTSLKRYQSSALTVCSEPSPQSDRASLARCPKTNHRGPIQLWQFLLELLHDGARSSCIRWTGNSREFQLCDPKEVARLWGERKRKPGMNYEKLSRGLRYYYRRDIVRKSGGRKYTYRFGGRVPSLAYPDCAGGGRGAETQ
# How it was run: as §1
# ELF3 = target: T11, ELF3 (Homo sapiens, UniProt P78545 1-371); details: protein: recombinant; tags: N-terminal GST; dsDNA, one strand shown
# T11 sequence: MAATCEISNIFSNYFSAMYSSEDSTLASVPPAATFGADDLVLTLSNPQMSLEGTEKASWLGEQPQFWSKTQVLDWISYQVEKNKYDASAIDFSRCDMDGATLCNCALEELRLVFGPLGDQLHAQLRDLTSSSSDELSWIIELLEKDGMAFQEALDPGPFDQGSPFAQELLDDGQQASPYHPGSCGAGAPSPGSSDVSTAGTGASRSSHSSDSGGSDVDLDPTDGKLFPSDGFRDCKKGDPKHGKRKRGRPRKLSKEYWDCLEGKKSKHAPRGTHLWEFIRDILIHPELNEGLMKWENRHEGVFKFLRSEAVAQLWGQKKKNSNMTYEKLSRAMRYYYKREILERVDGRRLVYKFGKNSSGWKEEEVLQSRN
# How it was run: as §1
# CRX = CRX (Homo sapiens, UniProt O43186 1-299); details: protein: recombinant; tags: N-terminal GST; dsDNA, one strand shown
# How it was run: as §1
# ETV1 = ETV1 (Homo sapiens, UniProt P50549 1-477); details: protein: recombinant; tags: N-terminal GST; dsDNA, one strand shown
# How it was run: as §1
# Chain of ETV1 (P50549 whole entry): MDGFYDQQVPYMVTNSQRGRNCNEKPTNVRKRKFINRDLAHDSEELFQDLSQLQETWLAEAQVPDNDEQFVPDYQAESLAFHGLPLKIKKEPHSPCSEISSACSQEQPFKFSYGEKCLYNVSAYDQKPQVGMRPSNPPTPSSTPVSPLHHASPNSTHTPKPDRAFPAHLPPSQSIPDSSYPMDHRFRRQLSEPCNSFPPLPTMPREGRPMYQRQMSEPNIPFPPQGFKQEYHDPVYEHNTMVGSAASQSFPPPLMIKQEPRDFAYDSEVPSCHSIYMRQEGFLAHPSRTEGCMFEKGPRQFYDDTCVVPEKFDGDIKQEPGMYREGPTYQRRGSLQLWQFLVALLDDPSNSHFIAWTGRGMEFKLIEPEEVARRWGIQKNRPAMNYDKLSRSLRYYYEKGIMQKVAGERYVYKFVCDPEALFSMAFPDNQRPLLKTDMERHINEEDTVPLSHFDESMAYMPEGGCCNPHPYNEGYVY
# Chain of SPIB (Q01892 whole entry): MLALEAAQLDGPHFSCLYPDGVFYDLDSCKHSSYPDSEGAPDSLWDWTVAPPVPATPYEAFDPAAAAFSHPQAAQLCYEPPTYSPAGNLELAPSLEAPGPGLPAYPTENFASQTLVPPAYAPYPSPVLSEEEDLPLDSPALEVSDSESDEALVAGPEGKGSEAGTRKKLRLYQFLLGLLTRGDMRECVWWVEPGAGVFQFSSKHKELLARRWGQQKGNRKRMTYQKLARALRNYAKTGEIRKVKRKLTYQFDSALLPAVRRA
# Chain of CRX (O43186 whole entry): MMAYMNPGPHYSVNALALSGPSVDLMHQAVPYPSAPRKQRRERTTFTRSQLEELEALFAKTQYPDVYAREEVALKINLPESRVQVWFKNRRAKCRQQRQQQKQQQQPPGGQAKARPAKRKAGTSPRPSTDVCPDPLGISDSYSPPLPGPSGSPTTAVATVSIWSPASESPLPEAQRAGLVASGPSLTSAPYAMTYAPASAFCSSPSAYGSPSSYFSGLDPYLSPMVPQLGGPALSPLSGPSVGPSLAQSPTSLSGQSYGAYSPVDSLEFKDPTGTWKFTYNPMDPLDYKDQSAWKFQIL
# Chain of ELF4 (Q99607 whole entry): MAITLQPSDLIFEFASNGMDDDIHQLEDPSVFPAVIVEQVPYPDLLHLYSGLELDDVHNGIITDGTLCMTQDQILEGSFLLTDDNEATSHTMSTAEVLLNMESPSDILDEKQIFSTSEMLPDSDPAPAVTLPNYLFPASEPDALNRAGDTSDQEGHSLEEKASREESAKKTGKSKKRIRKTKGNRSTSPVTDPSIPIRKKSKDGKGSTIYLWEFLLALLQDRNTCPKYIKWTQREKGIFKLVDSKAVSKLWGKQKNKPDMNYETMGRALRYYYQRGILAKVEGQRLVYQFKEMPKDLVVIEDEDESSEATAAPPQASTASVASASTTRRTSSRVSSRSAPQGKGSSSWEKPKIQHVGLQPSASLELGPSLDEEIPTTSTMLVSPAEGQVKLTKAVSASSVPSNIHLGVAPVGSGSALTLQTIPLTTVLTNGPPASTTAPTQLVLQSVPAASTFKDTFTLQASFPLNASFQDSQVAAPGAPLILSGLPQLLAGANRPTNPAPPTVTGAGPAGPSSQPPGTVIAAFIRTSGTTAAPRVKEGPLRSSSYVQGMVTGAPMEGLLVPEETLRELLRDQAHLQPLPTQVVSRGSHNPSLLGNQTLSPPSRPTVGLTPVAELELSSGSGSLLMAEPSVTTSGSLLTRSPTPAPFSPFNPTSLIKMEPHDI
# Chain of ETV5 (P41161 whole entry): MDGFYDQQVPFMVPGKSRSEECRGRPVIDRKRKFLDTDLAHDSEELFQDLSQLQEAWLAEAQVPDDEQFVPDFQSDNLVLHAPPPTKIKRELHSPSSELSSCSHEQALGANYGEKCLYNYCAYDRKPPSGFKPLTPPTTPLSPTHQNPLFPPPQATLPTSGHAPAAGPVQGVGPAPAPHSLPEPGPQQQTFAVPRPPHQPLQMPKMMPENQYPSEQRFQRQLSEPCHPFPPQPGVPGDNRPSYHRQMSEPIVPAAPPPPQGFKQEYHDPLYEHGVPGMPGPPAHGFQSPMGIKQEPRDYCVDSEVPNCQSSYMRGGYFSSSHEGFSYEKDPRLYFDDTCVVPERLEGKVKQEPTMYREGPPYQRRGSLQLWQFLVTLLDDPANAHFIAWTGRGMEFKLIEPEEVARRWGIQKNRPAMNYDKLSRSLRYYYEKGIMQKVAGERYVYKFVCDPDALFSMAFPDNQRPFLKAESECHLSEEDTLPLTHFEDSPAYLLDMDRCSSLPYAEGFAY
# Chain of HSF1 (Q00613 whole entry): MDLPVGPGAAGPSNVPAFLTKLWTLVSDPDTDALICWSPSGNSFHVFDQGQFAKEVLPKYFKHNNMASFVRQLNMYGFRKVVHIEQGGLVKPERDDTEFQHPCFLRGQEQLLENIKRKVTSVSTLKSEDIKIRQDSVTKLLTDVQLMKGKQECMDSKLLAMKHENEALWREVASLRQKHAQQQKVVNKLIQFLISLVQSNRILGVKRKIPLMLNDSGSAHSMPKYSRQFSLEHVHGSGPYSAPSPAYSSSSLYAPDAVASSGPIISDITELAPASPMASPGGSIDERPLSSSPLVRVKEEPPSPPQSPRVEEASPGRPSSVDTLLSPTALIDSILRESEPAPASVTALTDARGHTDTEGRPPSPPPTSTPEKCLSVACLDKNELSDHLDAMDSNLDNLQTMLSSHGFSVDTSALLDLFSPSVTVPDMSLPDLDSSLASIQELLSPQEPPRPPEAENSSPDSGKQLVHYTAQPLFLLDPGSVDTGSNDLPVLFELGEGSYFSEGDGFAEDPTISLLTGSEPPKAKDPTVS
# Chain of ELF1 (P32519 whole entry): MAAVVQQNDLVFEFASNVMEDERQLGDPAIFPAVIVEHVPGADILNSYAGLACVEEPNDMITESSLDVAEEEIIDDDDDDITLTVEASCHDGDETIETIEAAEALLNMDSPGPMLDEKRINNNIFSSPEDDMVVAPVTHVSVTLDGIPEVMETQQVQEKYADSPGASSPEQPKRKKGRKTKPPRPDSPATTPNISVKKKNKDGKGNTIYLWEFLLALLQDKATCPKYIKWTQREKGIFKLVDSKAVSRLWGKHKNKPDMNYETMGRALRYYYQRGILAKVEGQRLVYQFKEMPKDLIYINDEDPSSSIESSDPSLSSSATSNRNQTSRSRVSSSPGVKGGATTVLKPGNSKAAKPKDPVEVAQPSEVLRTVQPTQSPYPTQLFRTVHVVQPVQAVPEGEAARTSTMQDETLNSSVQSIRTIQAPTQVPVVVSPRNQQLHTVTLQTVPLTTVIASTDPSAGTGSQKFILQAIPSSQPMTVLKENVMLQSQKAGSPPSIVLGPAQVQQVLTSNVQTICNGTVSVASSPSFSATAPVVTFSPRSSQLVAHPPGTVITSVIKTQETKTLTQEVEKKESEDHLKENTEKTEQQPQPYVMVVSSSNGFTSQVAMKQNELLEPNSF
sequence,measurement,setting,value
ACTATC,binding signal,FLI1,"1.15 fold enrichment (6-mer frequency, TF over GST control)"
same,binding signal,ELK1,"1.13 fold enrichment (6-mer frequency, TF over GST control)"
same,binding signal,GABPA,"1.17 fold enrichment (6-mer frequency, TF over GST control)"
same,binding signal,ERG,"1.11 fold enrichment (6-mer frequency, TF over GST control)"
same,binding signal,ELF1,"1.12 fold enrichment (6-mer frequency, TF over GST control)"
same,binding signal,EHF,"1.14 fold enrichment (6-mer frequency, TF over GST control)"
same,binding signal,SPI1,"1.21 fold enrichment (6-mer frequency, TF over GST control)"
same,binding signal,SPIB,"1.16 fold enrichment (6-mer frequency, TF over GST control)"
same,binding signal,ELK3,"1.07 fold enrichment (6-mer frequency, TF over GST control)"
same,binding signal,FEV,"1.13 fold enrichment (6-mer frequency, TF over GST control)"
same,binding signal,ETV5,"1.13 fold enrichment (6-mer frequency, TF over GST control)"
same,binding signal,HSF1,"1.13 fold enrichment (6-mer frequency, TF over GST control)"
same,binding signal,SPIC,"1.19 fold enrichment (6-mer frequency, TF over GST control)"
same,binding signal,ELF4,"1.24 fold enrichment (6-mer frequency, TF over GST control)"
same,binding signal,ELK4,"1.2 fold enrichment (6-mer frequency, TF over GST control)"
same,binding signal,ETV2,"1.32 fold enrichment (6-mer frequency, TF over GST control)"
same,binding signal,ELF3,"1.22 fold enrichment (6-mer frequency, TF over GST control)"
same,binding signal,CRX,"1.15 fold enrichment (6-mer frequency, TF over GST control)"
same,binding signal,ETV1,"1.15 fold enrichment (6-mer frequency, TF over GST control)"
